From PubChem BioAssay (NCI)
Compounds without any hit were thinned out: in the full panel of roughly 83,000, 20% have a hit.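 The test compound was applied at a single concentration to cells in 96-well plates for 48 hours, and percent growth was recorded.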 Active and inactive are the calls of the source. Rule for the calls: active = growth percent below 10; inactive = the rest.

Legend:
Experiment in all cases: NCI-60 one-dose screen, 48 h (100 = growth as untreated, 0 = no growth, -100 = all killed)
Settings in all cases: 10 µM
HCT-15 colon = tested on: HCT-15 colon
HT29 colon = tested on: HT29 colon
SNB-75 CNS = tested on: SNB-75 CNS
SNB-19 CNS = tested on: SNB-19 CNS
U251 CNS = tested on: U251 CNS
PC-3 prostate = tested on: PC-3 prostate
SK-MEL-5 melanoma = tested on: SK-MEL-5 melanoma
UACC-62 melanoma = tested on: UACC-62 melanoma
LOX IMVI melanoma = tested on: LOX IMVI melanoma
SK-MEL-28 melanoma = tested on: SK-MEL-28 melanoma
SK-MEL-2 melanoma = tested on: SK-MEL-2 melanoma
EKVX NSCLC = tested on: EKVX NSCLC
UO-31 renal = tested on: UO-31 renal
TK-10 renal = tested on: TK-10 renal
ACHN renal = tested on: ACHN renal
CAKI-1 renal = tested on: CAKI-1 renal
A498 renal = tested on: A498 renal
CCRF-CEM leukemia = tested on: CCRF-CEM leukemia
MOLT-4 leukemia = tested on: MOLT-4 leukemia
SN12C renal = tested on: SN12C renal

Measured: growth

C[N+]1=C(/C=C/c2ccc(I)cc2)C(C)(C)c2ccccc21
active: CCRF-CEM leukemia 2.26% | MOLT-4 leukemia 8.77%
inactive: HCT-15 colon 86.6% | HT29 colon 97.2% | SNB-75 CNS 95.9% | SNB-19 CNS 96.7% | U251 CNS 40.6% | PC-3 prostate 87.3% | SK-MEL-5 melanoma 90.4% | UACC-62 melanoma 95.3% | LOX IMVI melanoma 38% | SK-MEL-28 melanoma 84.7% | SK-MEL-2 melanoma 95.6% | EKVX NSCLC 91.5% | UO-31 renal 83.5% | TK-10 renal 89.2% | ACHN renal 94.7% | CAKI-1 renal 94.4% | A498 renal 104%

NC(=O)c1ccc(Br)o1
inactive: HCT-15 colon 94.1% | HT29 colon 95.7% | SNB-75 CNS 95.3% | SNB-19 CNS 109% | U251 CNS 105% | PC-3 prostate 102% | SK-MEL-5 melanoma 102% | UACC-62 melanoma 101% | LOX IMVI melanoma 98.1% | SK-MEL-28 melanoma 107% | SK-MEL-2 melanoma 100% | EKVX NSCLC 104% | UO-31 renal 93.2% | TK-10 renal 90.8% | ACHN renal 103% | CAKI-1 renal 102% | A498 renal 108% | CCRF-CEM leukemia 119% | MOLT-4 leukemia 109%

CNC(=O)c1cc(Oc2ccc(NC(=O)Nc3ccc(Cl)c(OC4CCCCC4)c3)c(F)c2)ccn1
inactive: HCT-15 colon 37.7% | HT29 colon 48.1% | SNB-75 CNS 51.5% | SNB-19 CNS 41.2% | U251 CNS 38.8% | PC-3 prostate 16.6% | SK-MEL-5 melanoma 15.6% | UACC-62 melanoma 32.2% | LOX IMVI melanoma 42.3% | SK-MEL-28 melanoma 75.4% | SK-MEL-2 melanoma 55.3% | EKVX NSCLC 27.7% | UO-31 renal 43.1% | TK-10 renal 51.9% | ACHN renal 29.8% | CAKI-1 renal 41.9% | A498 renal 57.5% | CCRF-CEM leukemia 35.4% | MOLT-4 leukemia 24.1%

C=CCc1cc(Nc2c3ccc(Cl)cc3nc3ccc(OC)cc23)cc(CN(CC)CC)c1O
inactive: SNB-75 CNS 13% | SNB-19 CNS 20.6% | U251 CNS 12.5% | UACC-62 melanoma 19.1% | SK-MEL-28 melanoma 39.1% | SK-MEL-2 melanoma 18.5% | TK-10 renal 12.7% | A498 renal 20.6%
active: HCT-15 colon 9.53% | HT29 colon 3.04% | PC-3 prostate 9.79% | SK-MEL-5 melanoma -92.7% | LOX IMVI melanoma -32.9% | EKVX NSCLC 0.403% | UO-31 renal 5.47% | ACHN renal 4.15% | CAKI-1 renal 7.85% | CCRF-CEM leukemia 5.06% | MOLT-4 leukemia -20.3%

CCCCn1c(=O)[nH]c2c(c1=O)C(c1ccc(Cl)cc1)c1c([nH]c(=O)n(CCCC)c1=O)N2
inactive: HCT-15 colon 95.6% | HT29 colon 97.2% | SNB-75 CNS 91.7% | SNB-19 CNS 99.5% | U251 CNS 94% | PC-3 prostate 93.4% | SK-MEL-5 melanoma 102% | UACC-62 melanoma 98.2% | LOX IMVI melanoma 94.9% | SK-MEL-28 melanoma 102% | SK-MEL-2 melanoma 108% | EKVX NSCLC 99.9% | UO-31 renal 94.9% | TK-10 renal 91.3% | ACHN renal 105% | CAKI-1 renal 95.6% | A498 renal 103% | CCRF-CEM leukemia 108% | MOLT-4 leukemia 104%

CN(C)c1ccc2c(c1)OC(N)=C(C#N)C2c1ccc2c(c1)CCCN2C (stereo not drawn)
active: A498 renal -8.42%
inactive: HCT-15 colon 15.8% | HT29 colon 10.5% | SNB-75 CNS 42.7% | SNB-19 CNS 33.3% | U251 CNS 19.5% | PC-3 prostate 27.3% | SK-MEL-5 melanoma 21.4% | UACC-62 melanoma 34.4% | LOX IMVI melanoma 42% | SK-MEL-28 melanoma 61.5% | SK-MEL-2 melanoma 30.7% | EKVX NSCLC 34.5% | UO-31 renal 51.4% | TK-10 renal 70.3% | ACHN renal 52.8% | CAKI-1 renal 40% | CCRF-CEM leukemia 24.5% | MOLT-4 leukemia 35.8%

C=C1C(=O)O[C@H]2[C@H]1CC/C(COC(=O)OCCCCCOC(=O)OC/C1=C/CC[C@@]3(C)O[C@H]3[C@H]3OC(=O)C(=C)[C@@H]3CC1)=C\CC[C@@]1(C)O[C@@H]21
inactive: SNB-75 CNS 80.3% | SNB-19 CNS 25.7%
active: HCT-15 colon -87.7% | HT29 colon -85.6% | U251 CNS 4.2% | PC-3 prostate -25.9% | SK-MEL-5 melanoma -78.8% | UACC-62 melanoma -26.4% | LOX IMVI melanoma -90.1% | SK-MEL-28 melanoma -11% | SK-MEL-2 melanoma -30% | EKVX NSCLC -4.3% | UO-31 renal -54.9% | TK-10 renal -87.6% | ACHN renal -65.7% | CAKI-1 renal -68.5% | A498 renal -34.2% | CCRF-CEM leukemia 1.79% | MOLT-4 leukemia -7.49%

O=C1/C(=C/c2ccc(O)cc2O)N=C2SCCCN12
inactive: HCT-15 colon 97.3% | HT29 colon 93.9% | SNB-75 CNS 96.2% | SNB-19 CNS 97% | U251 CNS 99.2% | PC-3 prostate 100% | SK-MEL-5 melanoma 99.7% | UACC-62 melanoma 97.4% | LOX IMVI melanoma 102% | SK-MEL-28 melanoma 98.4% | SK-MEL-2 melanoma 109% | EKVX NSCLC 96.3% | UO-31 renal 97.6% | TK-10 renal 88.4% | ACHN renal 97.6% | CAKI-1 renal 97.4% | A498 renal 90.1% | CCRF-CEM leukemia 111% | MOLT-4 leukemia 93.8%

CCc1c(C(=O)NCc2c(O)ccc3cccc(O)c23)[nH]c(C)c1C(C)=O
inactive: HCT-15 colon 14% | HT29 colon 58.2% | SNB-75 CNS 56.6% | SNB-19 CNS 53% | U251 CNS 33.4% | PC-3 prostate 27.4% | UACC-62 melanoma 15.4% | LOX IMVI melanoma 16.2% | SK-MEL-28 melanoma 37.5% | SK-MEL-2 melanoma 32.7% | EKVX NSCLC 27.6% | UO-31 renal 12.5% | TK-10 renal 46.8% | ACHN renal 11.6% | CAKI-1 renal 34.2% | A498 renal 49.3% | CCRF-CEM leukemia 16.6% | MOLT-4 leukemia 19.6%
active: SK-MEL-5 melanoma 1.58%

COC(=O)[C@]12CC[C@@H](C)[C@H](C)[C@@H]1C1=CC[C@@H]3[C@@]4(C)CC(=O)[C@H](O)[C@@]5(C)COC(=C45)C[C@@]3(C)[C@]1(C)CC2
active: HCT-15 colon -69.7% | HT29 colon -61.2% | SNB-75 CNS -32.6% | SNB-19 CNS -54.1% | U251 CNS -88.7% | PC-3 prostate -32.3% | SK-MEL-5 melanoma -97.2% | UACC-62 melanoma -75.3% | LOX IMVI melanoma -80.7% | SK-MEL-28 melanoma -41.8% | SK-MEL-2 melanoma -74.1% | EKVX NSCLC -55.5% | UO-31 renal -87.5% | TK-10 renal -76.5% | ACHN renal -83.8% | CAKI-1 renal -36.9% | A498 renal -84.1% | CCRF-CEM leukemia -40.1% | MOLT-4 leukemia -54.9%

CC(=O)OC1Oc2ccccc2-c2oc(=O)c(-c3ccc(F)cc3)cc21 (stereo not drawn)
inactive: HCT-15 colon 95.8% | HT29 colon 99% | SNB-75 CNS 71.8% | SNB-19 CNS 100% | U251 CNS 76.2% | PC-3 prostate 110% | UACC-62 melanoma 50% | LOX IMVI melanoma 85.3% | SK-MEL-28 melanoma 96.7% | SK-MEL-2 melanoma 86.2% | EKVX NSCLC 34.2% | SN12C renal 88.3% | ACHN renal 104% | CAKI-1 renal 93.1% | CCRF-CEM leukemia 91.5% | MOLT-4 leukemia 88.6%
active: SK-MEL-5 melanoma -35.4% | A498 renal -16.1%

NC(=O)C1CCCN(Cc2c[nH]c3ccccc23)C1 (stereo not drawn)
inactive: HCT-15 colon 102% | HT29 colon 95.6% | SNB-75 CNS 85.9% | SNB-19 CNS 103% | U251 CNS 95.2% | PC-3 prostate 91.2% | SK-MEL-5 melanoma 99.6% | UACC-62 melanoma 104% | LOX IMVI melanoma 90.1% | SK-MEL-28 melanoma 110% | SK-MEL-2 melanoma 86.5% | EKVX NSCLC 99.9% | UO-31 renal 75.4% | TK-10 renal 93.7% | ACHN renal 103% | CAKI-1 renal 94.4% | A498 renal 81% | CCRF-CEM leukemia 106% | MOLT-4 leukemia 99.2%

COc1ccc2oc(=O)cc(C(c3ccc[nH]3)c3ccc[nH]3)c2c1
active: HCT-15 colon 9.01% | HT29 colon -10.5% | U251 CNS -7.61% | SK-MEL-5 melanoma -31.4% | LOX IMVI melanoma 7.59% | SK-MEL-2 melanoma 5.1% | A498 renal -8.63% | MOLT-4 leukemia 6.26%
inactive: SNB-75 CNS 29.6% | SNB-19 CNS 22.1% | PC-3 prostate 20.3% | UACC-62 melanoma 30.7% | SK-MEL-28 melanoma 37.7% | EKVX NSCLC 32.7% | UO-31 renal 16.9% | TK-10 renal 26.4% | ACHN renal 17.3% | CAKI-1 renal 15.2% | CCRF-CEM leukemia 11.3%

c1ccc(CC(NCCNC(Cc2ccccc2)c2ccccc2)c2ccccc2)cc1 (stereo not drawn)
inactive: HCT-15 colon 15.5% | SNB-75 CNS 63.3% | SNB-19 CNS 44.4% | U251 CNS 13% | PC-3 prostate 24.2% | UACC-62 melanoma 16% | SK-MEL-28 melanoma 50.2% | SK-MEL-2 melanoma 69.8% | EKVX NSCLC 23% | UO-31 renal 27.3% | TK-10 renal 61.1% | ACHN renal 20.6% | A498 renal 61.8% | CCRF-CEM leukemia 10.1%
active: HT29 colon -27.7% | SK-MEL-5 melanoma -52.3% | LOX IMVI melanoma -87.9% | CAKI-1 renal 7.43% | MOLT-4 leukemia -13.2%

O=C(/C=C/c1ccc(Cl)cc1)c1ccc(Br)cc1
inactive: HCT-15 colon 90.4% | HT29 colon 73.7% | SNB-75 CNS 101% | SNB-19 CNS 99% | U251 CNS 89.4% | PC-3 prostate 97.4% | SK-MEL-5 melanoma 105% | UACC-62 melanoma 92.6% | LOX IMVI melanoma 83.4% | SK-MEL-28 melanoma 96.5% | SK-MEL-2 melanoma 104% | EKVX NSCLC 97.2% | UO-31 renal 90% | TK-10 renal 81.2% | ACHN renal 104% | CAKI-1 renal 101% | CCRF-CEM leukemia 110% | MOLT-4 leukemia 97.7%
active: A498 renal -44.1%

CNC(=S)Sc1ccc([N+](=O)[O-])cc1[N+](=O)[O-]
active: HT29 colon 4.84%
inactive: HCT-15 colon 36.8% | SNB-75 CNS 88.1% | SNB-19 CNS 94.3% | U251 CNS 72.5% | PC-3 prostate 84.4% | SK-MEL-5 melanoma 44.8% | UACC-62 melanoma 81.6% | LOX IMVI melanoma 19.3% | SK-MEL-28 melanoma 66.1% | SK-MEL-2 melanoma 90.7% | EKVX NSCLC 72.1% | UO-31 renal 60.2% | TK-10 renal 84.3% | ACHN renal 37.3% | CAKI-1 renal 27% | A498 renal 80.6% | CCRF-CEM leukemia 12.7% | MOLT-4 leukemia 43.7%
